# Test results: the supplement of paper PMC11732987, “Enantioselective OTUD7B fragment discovery through chemoproteomics screening and high-throughput optimisation” (Communications Chemistry, 2025)
# A number with no mark means an inactive call.
# What was measured:
# Experiment in all cases: log2 ratio of Biotin-Ahx-Ub-VS probe labelling (fragment/DMSO); higher = less target engagement (more negative = stronger competition), active = hit call of the paper (q ≤ 0.05, log2 ratio ≤ -1)
# Conditions in all cases: compound concentration: 200 uM; treatment time: 3 h
# OTUD6B = target: T1, OTUD6B (UniProt Q8N6M0)
# T1 sequence (whole entry): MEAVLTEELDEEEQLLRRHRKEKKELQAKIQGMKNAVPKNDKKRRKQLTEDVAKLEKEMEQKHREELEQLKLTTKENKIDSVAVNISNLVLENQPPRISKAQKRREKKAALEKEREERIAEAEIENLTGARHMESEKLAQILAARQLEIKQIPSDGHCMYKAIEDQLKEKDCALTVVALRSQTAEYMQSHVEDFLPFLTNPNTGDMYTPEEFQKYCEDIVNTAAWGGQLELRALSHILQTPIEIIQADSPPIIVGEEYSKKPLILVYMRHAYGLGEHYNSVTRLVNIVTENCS
# Procedure, shortened: (§1)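 Labelled DUBs from HEK293T lysate were NeutrAvidin-enriched, digested with LysC and trypsin, and run by diaPASEF LC-MS/MS. Before that, each 495 µg sample in Tris/CHAPS/IGEPAL buffer with protease inhibitors was treated in triplicate with fragment at 200 µM or vehicle for 3 h, then with Biotin-Ahx-Ub-VS at 0.5 µM final for 1 h. Values are average log2 ratios of fragment over vehicle by unpaired t-test, based on global-median-normalised Spectronaut label-free quantities from proteins with ≥2 unique peptides.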
# OTUD7B = target: T2, OTUD7B (UniProt Q6GQQ9)
# T2 sequence (whole entry): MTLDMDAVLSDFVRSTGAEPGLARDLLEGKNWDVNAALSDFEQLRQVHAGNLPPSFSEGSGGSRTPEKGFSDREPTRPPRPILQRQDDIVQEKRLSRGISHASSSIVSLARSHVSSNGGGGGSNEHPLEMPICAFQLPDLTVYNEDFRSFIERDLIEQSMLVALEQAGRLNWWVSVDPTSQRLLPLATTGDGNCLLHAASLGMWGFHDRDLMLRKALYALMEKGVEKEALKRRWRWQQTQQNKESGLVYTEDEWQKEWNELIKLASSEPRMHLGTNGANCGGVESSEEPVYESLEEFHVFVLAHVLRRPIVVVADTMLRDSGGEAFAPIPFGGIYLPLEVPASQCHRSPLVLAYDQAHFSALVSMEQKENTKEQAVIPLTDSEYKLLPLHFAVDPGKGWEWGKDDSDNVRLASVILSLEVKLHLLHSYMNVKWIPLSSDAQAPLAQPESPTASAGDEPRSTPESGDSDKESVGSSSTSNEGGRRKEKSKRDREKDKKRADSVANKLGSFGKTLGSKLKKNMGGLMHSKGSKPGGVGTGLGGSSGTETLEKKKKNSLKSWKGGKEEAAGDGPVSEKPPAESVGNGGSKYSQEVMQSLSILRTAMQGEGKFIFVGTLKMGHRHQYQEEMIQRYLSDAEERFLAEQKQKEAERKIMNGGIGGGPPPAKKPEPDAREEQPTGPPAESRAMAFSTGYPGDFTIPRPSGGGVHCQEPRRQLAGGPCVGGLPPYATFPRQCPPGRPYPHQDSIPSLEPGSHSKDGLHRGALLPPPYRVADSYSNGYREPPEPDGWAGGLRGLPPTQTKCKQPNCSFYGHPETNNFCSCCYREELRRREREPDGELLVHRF
# Procedure, shortened: as §1
# PRPF8 = PRPF8 (UniProt Q6P2Q9)
# Procedure, shortened: as §1
# PSMD7 = target: T3, PSMD7 (UniProt P51665)
# T3 sequence (whole entry): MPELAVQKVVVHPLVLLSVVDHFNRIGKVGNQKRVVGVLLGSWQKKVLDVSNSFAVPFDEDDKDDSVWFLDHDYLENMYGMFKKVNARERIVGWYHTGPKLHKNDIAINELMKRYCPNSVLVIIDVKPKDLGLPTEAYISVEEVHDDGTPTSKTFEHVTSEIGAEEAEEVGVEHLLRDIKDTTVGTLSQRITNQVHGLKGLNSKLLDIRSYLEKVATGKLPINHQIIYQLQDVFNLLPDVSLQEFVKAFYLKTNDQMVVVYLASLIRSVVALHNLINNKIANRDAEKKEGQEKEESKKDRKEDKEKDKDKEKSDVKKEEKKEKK
# Procedure, shortened: as §1
# UCHL1 = UCHL1 (UniProt P09936)
# Chain of UCHL1 (P09936 whole entry, looked up): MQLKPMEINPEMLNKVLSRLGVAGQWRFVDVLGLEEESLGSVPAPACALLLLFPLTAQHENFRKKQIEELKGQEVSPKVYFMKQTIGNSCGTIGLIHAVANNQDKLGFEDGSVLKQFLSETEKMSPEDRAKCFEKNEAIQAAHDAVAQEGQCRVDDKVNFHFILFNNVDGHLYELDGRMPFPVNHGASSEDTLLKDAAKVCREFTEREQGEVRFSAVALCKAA
# Procedure, shortened: as §1
# UCHL3 = target: T4, UCHL3 (UniProt P15374)
# T4 sequence (whole entry): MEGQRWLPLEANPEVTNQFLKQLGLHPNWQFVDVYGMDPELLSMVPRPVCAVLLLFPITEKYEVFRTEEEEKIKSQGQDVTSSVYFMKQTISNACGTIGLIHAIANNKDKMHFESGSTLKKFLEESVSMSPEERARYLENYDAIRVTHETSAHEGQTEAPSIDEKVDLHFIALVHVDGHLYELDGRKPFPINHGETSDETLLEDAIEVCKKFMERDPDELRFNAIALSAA
# Procedure, shortened: as §1
# UCHL5 = target: T5, UCHL5 (UniProt Q9Y5K5)
# T5 sequence (whole entry): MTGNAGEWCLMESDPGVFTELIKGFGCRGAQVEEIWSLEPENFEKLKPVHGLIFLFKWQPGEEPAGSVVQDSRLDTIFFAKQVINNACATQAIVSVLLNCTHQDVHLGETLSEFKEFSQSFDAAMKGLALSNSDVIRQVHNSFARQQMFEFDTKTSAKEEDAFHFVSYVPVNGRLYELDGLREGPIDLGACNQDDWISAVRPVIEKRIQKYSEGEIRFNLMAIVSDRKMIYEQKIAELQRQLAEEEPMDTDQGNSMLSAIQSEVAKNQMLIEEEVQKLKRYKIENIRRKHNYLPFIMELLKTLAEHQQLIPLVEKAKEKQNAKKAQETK
# Procedure, shortened: as §1
# USP10 = USP10 (UniProt Q14694)
# Chain of USP10 (Q14694 whole entry): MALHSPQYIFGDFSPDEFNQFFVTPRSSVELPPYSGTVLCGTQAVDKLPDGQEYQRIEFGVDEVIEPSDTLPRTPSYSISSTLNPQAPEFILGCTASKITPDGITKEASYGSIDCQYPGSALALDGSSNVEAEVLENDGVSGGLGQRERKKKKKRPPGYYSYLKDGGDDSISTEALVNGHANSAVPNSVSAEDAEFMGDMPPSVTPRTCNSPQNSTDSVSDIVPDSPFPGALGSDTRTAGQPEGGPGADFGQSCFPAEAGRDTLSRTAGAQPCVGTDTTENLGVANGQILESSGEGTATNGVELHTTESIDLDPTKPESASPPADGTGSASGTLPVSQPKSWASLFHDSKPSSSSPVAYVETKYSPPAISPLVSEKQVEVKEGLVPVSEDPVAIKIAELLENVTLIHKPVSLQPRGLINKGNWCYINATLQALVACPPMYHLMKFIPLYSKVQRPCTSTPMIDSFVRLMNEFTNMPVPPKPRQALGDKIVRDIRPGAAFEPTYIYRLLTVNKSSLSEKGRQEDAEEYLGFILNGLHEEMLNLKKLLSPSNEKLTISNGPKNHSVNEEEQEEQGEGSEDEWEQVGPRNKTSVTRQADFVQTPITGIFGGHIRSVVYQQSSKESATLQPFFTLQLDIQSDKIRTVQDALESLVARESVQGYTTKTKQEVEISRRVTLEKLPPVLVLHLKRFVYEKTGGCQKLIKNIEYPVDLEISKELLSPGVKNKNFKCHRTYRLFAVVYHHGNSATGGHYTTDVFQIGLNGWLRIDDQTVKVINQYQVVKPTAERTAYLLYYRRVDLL
# Procedure, shortened: as §1
# USP15 = target: T6, USP15 (UniProt Q9Y4E8)
# T6 sequence (whole entry): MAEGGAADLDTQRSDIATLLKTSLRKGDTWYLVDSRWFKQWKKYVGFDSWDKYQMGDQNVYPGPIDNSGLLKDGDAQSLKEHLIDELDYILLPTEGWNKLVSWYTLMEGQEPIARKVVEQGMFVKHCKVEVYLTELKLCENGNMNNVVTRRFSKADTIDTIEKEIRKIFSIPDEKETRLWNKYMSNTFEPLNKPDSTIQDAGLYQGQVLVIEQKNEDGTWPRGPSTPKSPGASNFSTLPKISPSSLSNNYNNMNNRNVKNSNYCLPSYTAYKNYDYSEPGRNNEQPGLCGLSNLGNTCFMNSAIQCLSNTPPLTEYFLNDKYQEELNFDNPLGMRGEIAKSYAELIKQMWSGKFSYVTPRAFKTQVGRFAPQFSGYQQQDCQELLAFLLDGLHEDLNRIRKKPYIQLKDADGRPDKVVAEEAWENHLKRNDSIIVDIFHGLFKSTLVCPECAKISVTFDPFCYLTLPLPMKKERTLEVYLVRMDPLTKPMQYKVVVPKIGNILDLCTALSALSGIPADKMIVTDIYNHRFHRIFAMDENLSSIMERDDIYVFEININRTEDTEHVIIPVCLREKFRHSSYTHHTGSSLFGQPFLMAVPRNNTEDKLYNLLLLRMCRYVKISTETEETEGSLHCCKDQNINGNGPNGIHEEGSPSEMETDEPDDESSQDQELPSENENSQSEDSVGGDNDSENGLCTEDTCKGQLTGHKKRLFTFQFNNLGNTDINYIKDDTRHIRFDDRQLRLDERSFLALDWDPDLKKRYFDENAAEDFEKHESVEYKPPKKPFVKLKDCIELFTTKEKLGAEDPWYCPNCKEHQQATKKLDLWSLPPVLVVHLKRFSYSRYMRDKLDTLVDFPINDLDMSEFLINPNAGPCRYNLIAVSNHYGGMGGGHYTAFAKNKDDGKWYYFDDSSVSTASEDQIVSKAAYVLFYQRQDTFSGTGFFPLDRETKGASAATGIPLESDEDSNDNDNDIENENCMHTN
# Procedure, shortened: as §1
smiles,measurement,setting,value
Cc1cccc(C(CNC(=O)CCl)N2CCOCC2)c1.Cl (centres undefined),log2 ratio of Biotin-Ahx-Ub-VS probe labelling,OTUD6B,-0.0947
same,log2 ratio of Biotin-Ahx-Ub-VS probe labelling,OTUD7B,-0.255
same,log2 ratio of Biotin-Ahx-Ub-VS probe labelling,PRPF8,-0.0193
same,log2 ratio of Biotin-Ahx-Ub-VS probe labelling,PSMD7,-0.183
same,log2 ratio of Biotin-Ahx-Ub-VS probe labelling,UCHL1,-1.07 (active)
same,log2 ratio of Biotin-Ahx-Ub-VS probe labelling,UCHL3,0.278
same,log2 ratio of Biotin-Ahx-Ub-VS probe labelling,UCHL5,-0.182
same,log2 ratio of Biotin-Ahx-Ub-VS probe labelling,USP10,-0.0807
same,log2 ratio of Biotin-Ahx-Ub-VS probe labelling,USP15,-0.0506
